Source: PubChem BioAssay (several laboratories)
GLD-1 TGE inh: GLD-1/TGE RNA complex disruptors, primary screen, biochemical, fluorescence polarization | purified GLD-1 + fluorescein TGE RNA | inhibition, % at 5.96 µM | AID 2280, 2010 | Female germline-specific tumor suppressor gld-1 (Caenorhabditis elegans), Q17339 | 0.44% of 320,000 active;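 active = percent inhibition above a per-plate cutoff, the plate mean of test compounds plus 3 SD, cut at about 30% in these data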;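 also: 0% = DMSO wells with GLD-1 and probe and 100% = wells lacking GLD-1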
Target sequence (Q17339 whole entry, looked up): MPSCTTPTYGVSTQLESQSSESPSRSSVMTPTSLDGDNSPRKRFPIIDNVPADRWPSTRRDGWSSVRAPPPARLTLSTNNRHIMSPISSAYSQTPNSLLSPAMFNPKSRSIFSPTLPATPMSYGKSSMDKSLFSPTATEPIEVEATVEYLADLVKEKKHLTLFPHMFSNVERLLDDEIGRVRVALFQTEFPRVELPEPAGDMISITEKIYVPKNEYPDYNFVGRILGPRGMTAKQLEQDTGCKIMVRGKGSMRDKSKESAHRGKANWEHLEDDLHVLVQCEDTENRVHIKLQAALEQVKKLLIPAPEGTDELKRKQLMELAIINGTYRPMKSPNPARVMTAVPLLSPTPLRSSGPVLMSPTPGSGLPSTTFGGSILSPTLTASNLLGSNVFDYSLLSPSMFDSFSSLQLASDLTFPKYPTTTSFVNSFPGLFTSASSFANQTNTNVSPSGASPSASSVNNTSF
Mcl1 Bid PPI: Mcl-1/Bid binding inhibitors, primary screen, biochemical, TR-FRET, 1536-well; TR-FRET Mcl-1/Bid-Dy647 peptide binding; inhibition, % at 21.7 µM; 0.97% of 220,000 active;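 active = compounds that cut the binding signal by more than half at the single screening dose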;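 also: His-tagged Mcl-1 with europium anti-His antibody binding Bid BH3 peptide; 0% = Mcl-1 plus peptide wells and 100% = peptide-only wells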
MCL1 BIM primary: inhibitors of MCL1 binding to BIM-BH3, primary screen, biochemical, fluorescence polarization; 0.68% of 320,000 active; inhibition, % at 10.9 µM; Induced myeloid leukemia cell differentiation protein Mcl-1 (Homo sapiens), Q07820; AID 2057, 2009; GST-MCL1 / FITC-Bim-BH3 fluorescence polarization;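 active = inhibition above the mean inhibition of all tested compounds plus 3 SD, set per campaign, cut at about 40% in these data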;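 also: 0% = DMSO wells and 100% = unlabeled Bim-BH3 peptide control; higher means more loss of mP so more displacement of Bim peptide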
Mcl1-Noxa inh: Mcl-1/Noxa binding inhibitors, primary screen, biochemical, TR-FRET, 1536-well | inhibition, % at 21.7 µM | Induced myeloid leukemia cell differentiation protein Mcl-1 (Homo sapiens), Q07820 | TR-FRET Mcl-1/Noxa peptide binding, 2 h | 1.5% of 220,000 active | AID 1022, 2008;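 active = compounds that cut the protein-peptide binding signal by more than 50% relative to plate controls in a single-dose test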;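 also: His-tagged Mcl-1 with rhodamine Noxa BH3 peptide and terbium anti-His antibody; 0% = Mcl-1 plus Noxa peptide wells and 100% = peptide-only wells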
Mcl-1 Bim block: inhibitors of Bim peptide binding to Mcl-1, primary screen, biochemical, bead-based flow cytometry, multiplex; 0.1% of 190,000 active; Bim peptide-Mcl-1 binding; inhibition, % at 10 µM; in the data active = inhibition above about 40%;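 also: 0% = no compound tracer wells and 100% = peptide blocker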
BCLXL inh: inhibitors of human Bcl-xL, primary screen, biochemical, fluorescence polarization, HTS; AID 2129, 2009; Bcl-2-like protein 1 (Homo sapiens), Q07817; inhibition, % at 10.9 µM; 0.7% of 320,000 active; GST-Bcl-xL / FITC-Bim BH3 peptide fluorescence polarization;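 active = inhibition above the mean of all tested compounds plus 3 SD, cutoff set per campaign, cut at about 30% in these data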;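 also: 0% = DMSO wells and 100% = unlabeled Bim-BH3 peptide competitor; inhibitors lower millipolarization by displacing the labeled peptide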
Target sequence (Q07817 whole entry, looked up): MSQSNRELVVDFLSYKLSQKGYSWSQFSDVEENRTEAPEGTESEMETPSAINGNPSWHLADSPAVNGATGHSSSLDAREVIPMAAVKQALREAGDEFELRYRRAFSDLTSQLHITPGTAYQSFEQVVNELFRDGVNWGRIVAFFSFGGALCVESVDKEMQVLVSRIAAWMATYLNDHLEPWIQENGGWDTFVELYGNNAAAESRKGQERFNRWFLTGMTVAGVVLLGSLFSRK
* = called active by the depositor; . = no result given. Most compounds without a hit are left out; they make up all but 2.3% or so of the library.

SMILES | GLD-1 TGE inh | Mcl1 Bid PPI | MCL1 BIM primary | Mcl1-Noxa inh | Mcl-1 Bim block | BCLXL inh
CC(=O)Nc1nnc(SCc2ccc(F)cc2)s1 | -1.3 | -13.8 | -0.1 | 10.6 | -1.0 | 6.4
COc1ccc(NC(=O)c2ccccc2NS(C)(=O)=O)cc1OC | -4.0 | 50.9* | 3.4 | 8.0 | -6.0 | 1.8
CCc1nnc(NC(=O)c2cc(-c3ccc(C)o3)nc3ccccc23)s1 | 1.8 | . | 13.1 | . | . | 18.1
O=C(CN1C(=O)/C(=C/c2cccc(Br)c2)SC1=S)Nc1cccnc1 | 2.3 | 6.2 | 5.8 | 51.5* | -2.0 | 9.1
COc1ccc(/C=N/NC(=O)C(=O)N2CCCCCC2)cc1O | 8.0 | . | 0.7 | . | . | -0.8
CC(CC1C(C#N)=C(N)OC2=C1C(=O)CCC2)c1ccccc1 (stereo unspecified) | -2.2 | 60.2* | -4.9 | 12.4 | -1.0 | -0.3
Cc1cc(/C=C2\C(=N)N3N=C(c4ccco4)SC3=NC2=O)c(C)n1Cc1ccccc1 | -4.1 | -54.3 | 2.1 | 63.0* | . | -2.3
CC1C(=O)CCN(C(C)C)C1C (stereo unspecified) | 1.2 | 89.8* | -3.3 | 1.9 | 2.0 | 1.7
N#Cc1ccc(-c2cccnc2)nc1SCC(=O)Nc1sc2c(c1C#N)CCC2 | -27.9 | 40.3 | -50.8 | 60.3* | 1.0 | -23.4
Cc1ccc(NC(=O)CNCCCN2CCOCC2)cc1S(=O)(=O)N1CCCCC1 | 5.2 | 51.4* | -4.6 | 21.7 | . | 3.4
CC(=O)c1cc(C#N)c(SCc2ccccn2)nc1C | 3.7 | -26.6 | -1.0 | 87.7* | . | 8.5
Cc1ccc(C(=O)OC(C(=O)O)C(OC(=O)c2ccc(C)cc2)C(=O)O)cc1 (stereo unspecified) | 2.4 | . | -5.9 | . | . | -4.9
COCCn1c(=N)c(C(=O)NCc2ccco2)cc2c(=O)n3cc(C)ccc3nc21 | 56.0* | -29.1 | 68.7* | 9.2 | 1.0 | 72.0*
COc1ccc(NC(=O)C2CCCN2S(=O)(=O)c2ccc(Cl)cc2)cc1 (stereo unspecified) | 8.7 | . | 4.7 | . | . | -1.1
O=C(O)c1cc(-c2ccco2)nn1-c1ccc(Cl)cc1 | . | -12.9 | . | 80.8* | -2.0 | .
COc1cccc(-c2cc(C(=O)NCC3CCCO3)on2)c1 (stereo unspecified) | 1.4 | . | 7.3 | . | . | 3.7
COc1ccc2[nH]c3c(=O)n(Cc4ccc(C(=O)NCC5CCCO5)cc4)c(=S)[nH]c3c2c1 (stereo unspecified) | 1.1 | -31.4 | -21.3 | 61.7* | -1.0 | -23.4
COc1cccc(CNC(=O)c2cc(S(=O)(=O)N3CCOCC3)cn2C)c1 | 0.8 | . | -3.6 | . | . | 0.3
Cc1cc(C)n(-c2ccc(NC(=O)C3CCCCN3C(=O)c3ccc(C)s3)cc2)n1 (stereo unspecified) | 5.5 | . | -6.6 | . | . | -1.4
CCOc1ccc(S(=O)(=O)NCCC(=O)NCC(c2ccc(F)cc2)N2CCOCC2)cc1 (stereo unspecified) | 4.8 | . | 1.8 | . | . | 5.7
Cc1ccc(NC(=O)COC(=O)[C@H](C)NC(N)=O)c(C)c1 | 7.5 | -22.9 | -3.9 | 10.2 | -2.0 | -1.7
Cc1cc(S(=O)(=O)NC(C)c2nnc3ccccn23)ccc1Br (stereo unspecified) | 0.4 | . | . | . | . | .
Cc1ccc2c(c1)c1ccc3c(c1n2C)C(=O)C=CC3=O | . | 22.8 | . | 107.7* | . | .
O=C(CSc1ccc(-c2ccco2)nn1)c1cccc([N+](=O)[O-])c1 | 1.3 | -44.6 | 65.9* | 33.0 | -1.0 | 25.5
Cc1ccc(NC(=O)CN2C(=O)/C(=C3\SC(=S)N(C4CCS(=O)(=O)C4)C3=O)c3ccccc32)cc1 (stereo unspecified) | . | 99.8* | . | 75.3* | 0.0 | .
SMILES | GLD-1 TGE inh | Mcl1 Bid PPI | MCL1 BIM primary | Mcl1-Noxa inh | Mcl-1 Bim block | BCLXL inh
NC(=O)c1ccc(N=Nc2c(-c3ccccc3)[nH]n(-c3ccccc3)c2=O)cc1 | -3.4 | -6.6 | -1.7 | -1.4 | -2.0 | 5.4
Cc1ccc(NC2CCCN(C(=O)c3cccs3)C2)cc1C (stereo unspecified) | 2.4 | . | -4.0 | . | . | 2.6
O=C(COc1coc(CN2CCc3ccccc3C2)cc1=O)Nc1cccc([N+](=O)[O-])c1 | 0.4 | . | 7.2 | . | . | 6.3
O=[N+]([O-])c1ccc2c(c1)ncn2-c1ccccc1 | 2.6 | 82.4* | 14.0 | -16.1 | -1.0 | 3.3
COc1cc(COCC(O)CN2C(C)CCCC2C)cc(OC)c1OC (stereo unspecified) | 5.3 | . | 5.6 | . | . | 5.0
COc1ccc(S(=O)(=O)N2CCN(C)CC2)cc1NC(=O)c1ccccc1 | 10.0 | . | 10.5 | . | . | 8.7
CC1(C)CC(=O)C=C(NC2CCCC(O)C2)C1 (stereo unspecified) | 3.6 | . | 1.2 | . | . | 3.0
CC(=O)c1sc(-c2ccc(Cl)cc2)cc1N | 6.4 | 56.0* | 3.2 | 3.1 | . | 1.9
OCCN1CCN(c2nc(NCc3ccco3)c3ccccc3n2)CC1 | 0.0 | 0.6 | -3.9 | 50.8* | -1.0 | 0.1
NS(=O)(=O)c1ccc(-c2cccc(/C=C3\SC(=O)NC3=O)c2)cc1 | 0.3 | . | 17.1 | . | . | -1.5
Fc1ccc(-c2csc(Nc3ccccn3)n2)cc1 | 8.9 | . | 2.2 | . | . | 3.4
CC(=O)OCCn1c2nc(=O)[nH]c(=O)c-2nc2cc(C)c(C)cc21 | . | 96.4* | . | 14.3 | . | .
Cc1ccc(-n2nc(-c3cccnc3)cc2C(=O)N2CCOCC2)c(C)c1 | -3.2 | -18.3 | 8.7 | 8.8 | -1.0 | 7.2
COc1ccc(/C=N/NC(=O)CCOc2ccccc2C)cc1OC | -3.1 | -19.7 | 4.9 | 5.3 | -5.0 | 0.5
Cc1ccc([N+](=O)[O-])cc1N=Nc1c(C)[nH]n(C(N)=S)c1=O | 0.3 | . | 6.6 | . | . | 4.5
CCN1CC=C2C(C1)C(c1ccc(Cl)s1)C(C#N)=C(N)C2(C#N)C#N (stereo unspecified) | 76.2* | -24.9 | 113.8* | 19.0 | 8.0 | 101.9*
CC(C)(C)C1CCC(C(=O)Nc2ccc(N3CCOCC3)cc2N2CCOCC2)CC1 (stereo unspecified) | 2.4 | . | 8.7 | . | . | 5.8
CCC1CSC(Nc2ccc(C(=O)/C=C/c3cccc(C)c3)cc2)=N1 (stereo unspecified) | -6.3 | 25.6 | -8.8 | 85.5* | 0.0 | -7.9
O=C(O)c1ccc(-n2cc(-c3cc4ccccc4oc3=O)[nH]c2=S)cc1 | . | -28.9 | . | 50.5* | 0.0 | .
COc1ccccc1CC1(C)NC(=O)N(CC(=O)N2CCc3ccccc3C2)C1=O (stereo unspecified) | -4.5 | 56.6* | -7.9 | 14.6 | 1.0 | -3.1
COc1ccc(CNC(=O)C(C)Sc2nc3ccccc3c(=O)n2CC2CCCO2)cc1 (stereo unspecified) | 6.4 | . | 10.0 | . | . | 7.6
COc1ccc(OCC(=O)N(Cc2ccc(C)o2)C2CCS(=O)(=O)C2)cc1 (stereo unspecified) | -8.1 | . | -9.6 | . | . | -1.4
